A selection: hits, their analogues and other compounds. The true share with any hit is near 5.2%.
TrxR1 substrate: substrates of rat thioredoxin reductase 1 | 390,000 tested, 0.01% active | O89049 | Potency, µM (top dose mostly 114 µM) | AID 588456 | purified TrxR1 substrate turnover, NADPH consumption readout; further: nearly all actives have a fitted effect of over 50% in size
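Rat TrxR1, dispensed at 90 nM, was prereduced with 400 uM NADPH (final) for 5 min at ~22 deg C, then incubated with compound 15 min before 400 uM selenite. A first-read NADPH fluorescence drop versus no-compound background flagged substrates.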
TrxR1 inh: rat TrxR1 inhibition; recombinant rTrxR1, NADPH fluorescence consumption, selenite substrate; Potency, µM (titrated, usually from 114 µM), usual class: inhibitors; 390,000 tested, 1% active; further: nearly all actives have a fitted effect of over 65% in size
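Rat TrxR1 (90 nM in the dispensed reagent) was pre-reduced with 400 uM NADPH for 5 min at room temperature, then incubated with compound for 15 min. After 400 uM selenite was added, NADPH fluorescence (Ex 340/Em 450 nm) was followed for 8 min.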
mIDH1 inhibitor: blocks human mutant IDH1 R132H enzyme. 390,000 tested, 0.093% active. IDH1-R132H enzyme, NADPH consumption, diaphorase/resazurin fluorescence. O75874. Potency, µM (top dose mostly 76.6 µM), usual class: inhibitors. AID 602179; further: nearly all actives have a fitted effect of over 65% in size
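IDH1-R132H (0.5 ug/mL dispensed) in pH 7.5 Tris buffer was preincubated 30 min with compound, then given a substrate mix of 0.016 mM NADPH and 2 mM alpha-KG for 80 min at room temperature; remaining NADPH was read by diaphorase/resazurin fluorescence.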
Sfp PPTase inh: inhibitors of Bacillus subtilis Sfp phosphopantetheinyl transferase | Potency, µM, actives largely listed as inhibitors | Biochemical Sfp PPTase activity, qHTS | 310,000 tested, 3.5% active;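 further: the enzyme is Sfp with the accession as filed and its product quenches rhodamine fluorescence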
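Sfp 15 nM + cpd, 15 min RT; start w/ rhodamine-CoA 5 uM, BHQ-2-YbbR 12.5 uM (final); 50 mM Hepes pH 7.6, 10 mM MgCl2, 0.01% NP-40, 0.01% BSA; read 525/598 nm at 0 and 30 min.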
VDR inh: inhibitors of human vitamin D receptor | P11473 | VDR-SRC2-3 peptide fluorescence polarization, 2 h | Potency, µM, usual class: inhibitors | 400,000 tested, 0.93% active | AID 504847
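Compounds are added to VDR with labelled SRC2-3 coactivator peptide and held 2 h at room temperature. Inhibition of the VDR–peptide interaction is then read as a change in fluorescence polarization.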
PLK1 PBD inh: inhibitors of human PLK1 polo-box domain binding; 360,000 tested, 2.8% active; P53350; AID 720504; Potency, µM, actives largely listed as inhibitors; Plk1 PBD binding of FITC phosphopeptide, fluorescence polarization; further: series mostly up to about 57 µM; nearly all actives have a fitted effect of over 65% in size
Target sequence (P53350 whole entry, looked up, the tested form may be a part): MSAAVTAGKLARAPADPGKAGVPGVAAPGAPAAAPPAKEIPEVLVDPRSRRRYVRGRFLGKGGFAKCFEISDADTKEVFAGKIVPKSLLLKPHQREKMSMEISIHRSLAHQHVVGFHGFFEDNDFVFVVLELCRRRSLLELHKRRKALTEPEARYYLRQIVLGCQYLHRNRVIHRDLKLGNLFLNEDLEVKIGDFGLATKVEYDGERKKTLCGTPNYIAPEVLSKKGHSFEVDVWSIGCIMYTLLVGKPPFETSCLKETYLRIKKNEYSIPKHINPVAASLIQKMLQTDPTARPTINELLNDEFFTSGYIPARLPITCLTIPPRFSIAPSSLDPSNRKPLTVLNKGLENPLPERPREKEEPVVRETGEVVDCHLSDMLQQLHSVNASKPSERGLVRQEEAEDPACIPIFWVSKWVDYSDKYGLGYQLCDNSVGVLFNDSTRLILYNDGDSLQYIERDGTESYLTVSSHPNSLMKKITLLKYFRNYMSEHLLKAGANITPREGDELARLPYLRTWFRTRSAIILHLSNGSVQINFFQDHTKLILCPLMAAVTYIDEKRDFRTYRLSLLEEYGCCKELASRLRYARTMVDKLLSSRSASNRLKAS
Numbers stand for hits; [ ] = another dose, or the depositor's remark. The call rests on the fitted dose curve; in most records, active means well fitted curve in the direction sought with a large enough effect; inconclusive means small, poorly fitted or top-dose-only effect, or another doubt; inactive means no such curve, though single readings can be large; an effect the other way counts as inactive or inconclusive.

`CCCOc1ccc(C(=O)CCN2CCCCC2)cc1` gave TrxR1 substrate inactive, TrxR1 inh inconclusive, mIDH1 inhibitor inactive, Sfp PPTase inh inactive, VDR inh 40µM and PLK1 PBD inh 13µM.
CSc1ccc(C2CC(=O)Nc3c2c(=O)n(C)c(=O)n3C)cc1 (configuration not stated) was read as TrxR1 substrate inactive, TrxR1 inh inactive, mIDH1 inhibitor inactive, Sfp PPTase inh inactive, VDR inh inconclusive and PLK1 PBD inh 27µM.
For Cc1c(Cl)cnc(NC(=O)COC(=O)/C=C/c2ccco2)c1Cl the results were TrxR1 substrate inactive, TrxR1 inh 16µM, mIDH1 inhibitor inactive, VDR inh inactive and PLK1 PBD inh inactive.
CC(C)c1ccc(C2C3=C(CC(C)(C)CC3=O)NC3=C2C(=O)c2ccccc23)cc1 (configuration not stated) was read as TrxR1 substrate inactive, TrxR1 inh inconclusive, mIDH1 inhibitor inactive, Sfp PPTase inh inactive, VDR inh inactive and PLK1 PBD inh inactive.
Screening CCn1c(SCC(=O)N(C)c2c(N)n(Cc3ccccc3)c(=O)[nH]c2=O)nc2ccccc21 returned TrxR1 substrate inactive, TrxR1 inh inactive, mIDH1 inhibitor inactive, Sfp PPTase inh 28µM, VDR inh inactive and PLK1 PBD inh inactive.
Screening O=c1cc(O)c2c([nH]1)CCC2 returned TrxR1 substrate inactive[0.0914 µM] and TrxR1 inh inactive.
CCCCS/C(=C(/C#N)C(N)=O)c1cc2c([nH]1)CCCC2 was read as TrxR1 substrate inactive, TrxR1 inh 45µM, mIDH1 inhibitor inactive, Sfp PPTase inh inconclusive, VDR inh inactive and PLK1 PBD inh inactive.
Screening COc1ccc(OC)c(/C=N/n2c(COc3ccccc3)n[nH]c2=S)c1 returned TrxR1 substrate inactive, TrxR1 inh inactive, mIDH1 inhibitor inactive, Sfp PPTase inh inactive, VDR inh inactive and PLK1 PBD inh inactive.
Screening O=C(C[n+]1ccccc1Cl)c1ccc(F)cc1 returned TrxR1 substrate inactive and TrxR1 inh inactive.
For CN1CCc2c(sc(/N=C/c3cccs3)c2C(N)=O)C1 the results were TrxR1 substrate inactive, TrxR1 inh inactive, mIDH1 inhibitor inactive, Sfp PPTase inh inactive, VDR inh 32µM and PLK1 PBD inh inactive.
CCCCOc1ccc(C(=O)NCCS(=O)(=O)N2CCN(c3ccccc3OC)CC2)cc1 was read as TrxR1 substrate inactive, TrxR1 inh inactive, mIDH1 inhibitor inactive and VDR inh inactive.
COc1ccc(NC(=O)CSc2c(C)nn(-c3nnc(C)c(=O)[nH]3)c2C)cc1 was read as TrxR1 substrate inactive, TrxR1 inh inactive, mIDH1 inhibitor inactive, Sfp PPTase inh 50.1µM, VDR inh inactive and PLK1 PBD inh inactive.
CCc1ccc(N2C(=O)C3CCCN3C2=S)cc1 (configuration not stated) was read as TrxR1 substrate inactive, TrxR1 inh inactive, mIDH1 inhibitor inactive, Sfp PPTase inh inactive, VDR inh inactive and PLK1 PBD inh 11.9µM.
`NC(N)=N/N=C/c1ccc(OCc2ccccc2)cc1` gave TrxR1 substrate inactive, TrxR1 inh inactive, mIDH1 inhibitor inactive, Sfp PPTase inh inactive, VDR inh inactive and PLK1 PBD inh inactive.
CC(=O)OCCCNc1cc(Sc2ccc(C)cc2)c2nonc2c1[N+](=O)[O-] was read as TrxR1 substrate inactive, TrxR1 inh 11.2µM, mIDH1 inhibitor inactive, Sfp PPTase inh inactive, VDR inh inconclusive and PLK1 PBD inh inconclusive.
`Nc1nc(CN2CCOCC2)cs1` gave TrxR1 substrate inactive, TrxR1 inh inconclusive, mIDH1 inhibitor inactive, Sfp PPTase inh inactive, VDR inh inconclusive and PLK1 PBD inh 23.8µM.
For O=C(NC1CCCCC1)n1c(=O)oc2ccc(Cl)cc21 the results were TrxR1 substrate inactive, TrxR1 inh inactive, mIDH1 inhibitor inactive, Sfp PPTase inh inactive, VDR inh inactive and PLK1 PBD inh 6µM.
COc1ccc(C2(CNC(=O)c3ccc(OC)c([N+](=O)[O-])c3)CCOCC2)cc1OC was read as TrxR1 substrate inactive, TrxR1 inh inactive, mIDH1 inhibitor inactive, Sfp PPTase inh inactive, VDR inh inactive and PLK1 PBD inh inactive.
`Cc1cccc(OCCOCCSc2ncccn2)c1` gave TrxR1 substrate inactive, TrxR1 inh inactive, mIDH1 inhibitor inactive, Sfp PPTase inh inactive, VDR inh inactive and PLK1 PBD inh inactive.
Screening COC(=O)c1cc(=O)nc(NN=Cc2ccc(OC)cc2)s1 returned PLK1 PBD inh inactive.
For O=C(O)c1ccccc1N(c1ccccc1)c1ccccc1 the results were TrxR1 substrate inactive, TrxR1 inh inactive, mIDH1 inhibitor inactive, VDR inh 35µM and PLK1 PBD inh inactive.
Screening COc1ccc(C2NC(c3ccc(OC)cc3OC)C(C)C(=O)C2C)c(OC)c1 (configuration not stated) returned TrxR1 substrate inactive, TrxR1 inh inactive, mIDH1 inhibitor inactive, Sfp PPTase inh inactive, VDR inh inactive and PLK1 PBD inh inactive.
`CC(N)COC(=O)C(CCCCN)NC(=O)Cc1c(-c2ccc3ccccc3c2)[nH]c2c1ccc1ccccc12` (configuration not stated) gave Sfp PPTase inh inconclusive and VDR inh inactive.
`CCCCn1c(N)c(N(CCOC)C(=O)CCS(=O)(=O)c2ccc(C)cc2)c(=O)[nH]c1=O` gave mIDH1 inhibitor inactive and PLK1 PBD inh inactive.
Cc1nc2ccc(S(=O)(=O)NC(C(=O)N3CCCC3)C(C)C)cc2s1 (configuration not stated) was read as TrxR1 substrate inactive, TrxR1 inh inactive, mIDH1 inhibitor inactive, Sfp PPTase inh inactive, VDR inh inactive and PLK1 PBD inh 30µM.

High-throughput results (PubChem)
